From PubChem BioAssay AID430 (Sanford-Burnham Center for Chemical Genomics, 2006)
The whole screen tested about 63,000 compounds, of which about 1,100 (1.7%) were called active. Cut-off read from the data, not from the text of the source: active = cytotoxicity above about 50%; inactive = the rest. The entries come from a sample that favours actives as a whole. Potency and affinity values are given separately.

Assay: cytotoxicity in HPDE-C7 cells, cell-based, fluorescence, HTS (AID 430);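 note: cells exposed to compound for 48 hours before viability readout; 0% = vehicle and 100% = reference cytotoxic drug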
Conditions: HPDE-C7 pancreatic duct cells viability, at 10 µM, hits give high values

SMILES | cytotoxicity
O=C(Nc1cnn(Cc2ccccc2)c1)c1cc2nc(-c3ccco3)cc(C(F)(F)F)n2n1 | 6% (inactive)
COc1cccc(S(=O)(=O)Nc2cccnc2)c1 | -10.8% (inactive)
CC1CCCN(S(=O)(=O)c2ccc(C(=O)Nc3nnc(-c4ccccc4Cl)o3)cc2)C1 (stereo not given) | 60.8% (active)
OC(COc1ccccc1)CN1C2=NCCCN2c2ccccc21 (stereo not given) | 4.3% (inactive)
c1nc(N2CCN(Cc3ccc4c(c3)OCO4)CC2)c2[nH]cnc2n1 | -4% (inactive)
O=C(O)c1oc2ccccc2c1-n1cccc1 | 9.5% (inactive)
O=C(O)/C=C/c1ccc(O)c(O)c1 | -18.3% (inactive)
O=C(CSC1=NCCS1)Nc1ccccc1F | -3.4% (inactive)
CC(Sc1nnc(C2CCCCC2)n1N)C(=O)NCc1ccc2c(c1)OCO2 (stereo not given) | 0.2% (inactive)
O=C(CSc1nc2ccccc2s1)Nc1ncccn1 | -3.2% (inactive)
CCC(=NCCc1ccccc1)C1=C(O)CCC1=O | 9.7% (inactive)
Cc1oc(-c2ccc(Cl)cc2)nc1CN1CCC(C(=O)N2CCN(Cc3ccccc3)CC2)CC1 | 9.6% (inactive)
Cc1ccc2[nH]c3c(c2c1)CCc1cn[nH]c1-3 | 43.6% (inactive)
Cn1nc(-c2ccc(N3CCCCC3)c(NC(=O)c3ccco3)c2)c2ccccc2c1=O | 64.9% (active)
Cc1ccc(C)c(Oc2nnnn2-c2ccccc2)c1 | -0.9% (inactive)
CCOCCOC(=O)COc1ccc(N2C(=O)c3ccccc3C2=O)cc1 | -18.5% (inactive)
Cc1cccc(Cc2c(C)nc3nc(SCC(=O)NCc4ccco4)nn3c2C)c1 | 45.8% (inactive)
CCN(CC)c1ccc(/C=N/n2nnnc2N)c(O)c1 | -2.7% (inactive)
Cc1ccc(Cl)cc1N1CCN(C(=O)c2cn(C)c(=O)c3c2c2ccccc2n3C)CC1 | 93.1% (active)
Cc1cc2c(cc(C(=O)OCC(=O)NCc3cccs3)n2C(C)C)o1 | 57.6% (active)
Cc1ccc(S(=O)(=O)C(C#N)c2nc3ccccc3nc2N2CCCC2)cc1 (stereo not given) | 23.3% (inactive)
CCCCCCCC(=O)OCC(=O)[C@@]1(O)CC[C@H]2[C@@H]3CCC4=CC(=O)CC[C@]4(C)[C@H]3[C@@H](O)C[C@@]21C | -1.9% (inactive)
CCSc1ncnc2c(C#N)c3n(c12)CCCCC3 | -13.6% (inactive)
Cc1cccc(N2CCN(C(=O)c3ccncc3)CC2)c1C | 34.4% (inactive)

SMILES | cytotoxicity
CCOC(=O)c1[nH]c(C)c(C(=O)Nc2ccccc2C)c1C | 52.4% (active)
CSc1ccc(C2C(C#N)=C(N)Oc3c2ccc(=O)c2c(C)oc(C)c32)cc1 (stereo not given) | -8.9% (inactive)
O=C1c2[nH]nc(-c3ccccc3O)c2C(c2cccc(Cl)c2)N1CC1CCCO1 (stereo not given) | 32.4% (inactive)
Cc1cc(C)c2c(c1)-c1c(ssc1=S)C(C)(C)N2C(=O)CSc1nncn1C | 56.7% (active)
COC(=O)C1=C(N)Oc2cc(C)oc(=O)c2C1c1ccncc1 (stereo not given) | 0.6% (inactive)
COc1ccc(C2=CC(c3sccc3C)n3nnnc3N2)cc1 (stereo not given) | 12.4% (inactive)
O=C(CN1C(=O)CSC1=O)NCc1ccccc1 | 8.1% (inactive)
CCOC(=O)c1c(CN2CCCCC2C)oc2ccc(OC)cc12 (stereo not given) | 3.6% (inactive)
O=c1[nH]c(Cc2ccccc2)nc2c1oc1ccccc12 | -7.5% (inactive)
Cc1cccc(Cn2cnc3c(nnn3Cc3ccc(F)cc3)c2=O)c1 | 1.3% (inactive)
Cc1ccccc1-n1c(SC/C(O)=C(\C#N)c2nc3ccccc3[nH]2)nnc1-c1ccncc1 | -17.8% (inactive)
O=C(Nc1ccccc1-c1nc2ccccc2o1)c1ccc2c(c1)OCCO2 | 77.2% (active)
Cc1cc(C(=O)N2CCN(Cc3ccc4c(c3)OCO4)CC2)on1 | 0.3% (inactive)
CCS(=O)(=O)NCCc1csc(-c2ccccc2)n1 | -4.2% (inactive)
CCN(CC)c1ccc2c(C)c(CN3CCOCC3)c(=O)oc2c1 | 24.1% (inactive)
COCC(C)NC(=O)CCS(=O)(=O)c1nc(-c2ccc(OC)cc2)cc(C(F)(F)F)n1 (stereo not given) | 66.1% (active)
c1cncc(-c2nn3cnnc3s2)c1 | 3.2% (inactive)
COc1ccc(S(=O)(=O)n2nc(OC(=O)c3ccccc3)cc2N)cc1 | 1.9% (inactive)
COc1ccc(-c2ccc(SCC(=O)NCc3ccco3)nn2)cc1 | -13.7% (inactive)
Cc1cccc(-n2c(SCC(=O)Nc3ccc4c(c3)OCO4)nnc2-c2ccoc2C)c1 | 65.5% (active)
Cc1cc(C)c2nc(N3CCCN(C(=O)c4ccco4)CC3)c(C#N)cc2c1 | 57.4% (active)
CC(=O)c1cc2c(cc1NC(=O)c1cnc(C)cn1)OCO2 | 13.3% (inactive)
O=C(CCc1ccccc1)Nc1ccncc1 | 0.1% (inactive)
CCC(C)NC(=O)C1c2cc(OC)c(OC)cc2C(=O)N(C)C1c1ccc(OC)cc1 (stereo not given) | -7.8% (inactive)

SMILES | cytotoxicity
Fc1ccc(-c2cc3nc(-c4ccccc4)cc(N4CCOCC4)n3n2)cc1 | -7% (inactive)
CN1CC2(C(=O)c3ccccc3)CN(C)CC(C(=O)c3ccccc3)(C1)C2 | -20.9% (inactive)
COC(=O)Nc1nc2ccc(Sc3ccccc3)cc2[nH]1 | 60.6% (active)
CN1CCN(c2nc(-c3ccccc3)nc3c2oc2ccccc23)CC1 | -10% (inactive)
CCOC(=O)c1ccc(NC(=O)CN2CCN(c3ccccc3)CC2)cc1 | 6% (inactive)
CCc1cc2c(N3CCN(c4nnc(CC)s4)CC3)ncnc2s1 | 15.2% (inactive)
CCCCNC(=O)c1ccccc1C(=O)NCCCC | -5.7% (inactive)
CCOc1cccc(-c2nnc3n2N=C(c2cc(OC)ccc2OC)CS3)c1 | 28.5% (inactive)
COC(=O)c1ccc2c(c1)N(Cc1nc(-c3cccc(Cl)c3)oc1C)C(=O)C1CCCN21 (stereo not given) | 40.7% (inactive)
COC(=O)COc1ccc(S(=O)(=O)NCCC2=CCCCC2)cc1C | -2.4% (inactive)
CC(=NC1CCCC1)c1c(C)[nH]n(-c2nc3ccccc3s2)c1=O | -9.3% (inactive)
Cc1cccc(Nc2nc(NCc3ccco3)nc(N3CCOCC3)n2)c1 | 53% (active)
CCCCNc1cc(C)nc(NCc2ccccc2)n1 | 84.4% (active)
CCOC(=O)C1CCCN(C(=O)c2cn(CC)c3ccc(S(=O)(=O)N4CCCC4)cc3c2=O)C1 (stereo not given) | -6.2% (inactive)
CCCSc1nnc(NC(=O)Nc2ccc(F)cc2)s1 | 69.6% (active)
CCNS(=O)(=O)c1ccc(NC(=O)c2ccccc2OCC)cc1 | 10.2% (inactive)
O=C(Oc1cccc(Oc2ccccc2)c1)N1CCOCC1 | -6.3% (inactive)
COC(=O)c1ccc2c(c1)N(Cc1nc(-c3ccc(Cl)cc3)oc1C)C(=O)C1CCCN21 (stereo not given) | -1.4% (inactive)
CCCS(=O)(=O)N1CCCC(C(=O)N2CCC(Cc3ccccc3)CC2)C1 (stereo not given) | 0.4% (inactive)
COc1ccc(-n2c(Cc3cccn3C)nnc2SCC(=O)Nc2cc(Cl)ccc2OC)cc1 | -0.9% (inactive)
COC(=O)CNC(=O)COC(=O)C(Cc1ccccc1)NC(=O)c1ccco1 (stereo not given) | 6% (inactive)
Cc1ccc(-c2cc(C(F)F)nc(NCc3cccnc3)n2)cc1 | 28.4% (inactive)
Nc1nnnn1/N=C/C=C/c1ccccc1 | -7.1% (inactive)
CCC(=O)N1CCN(CCN=CC2=C(O)CC(C)(C)CC2=O)CC1 | 5.7% (inactive)

SMILES | cytotoxicity
Cc1ccsc1-c1nc(CSCC(=O)NCc2ccc3c(c2)OCO3)c(C)o1 | 5.8% (inactive)
CCCSc1ccc2nc(NC(=O)OC)[nH]c2c1 | 67.1% (active)
CCCOc1ccc2ccccc2c1/C=N/n1c(C)nnc1-n1nc(C)cc1C | 41.9% (inactive)
O=C(COc1ccccc1)N1CCN(C(=O)c2cccc(F)c2)CC1 | -40.5% (inactive)
Cc1noc(C)c1S(=O)(=O)NC1CCN(Cc2ccccc2)CC1 | 1.4% (inactive)
Cc1ccc2[nH]c(=O)c(CN(CCN3CCOCC3)C(=O)Nc3ccc(F)cc3)cc2c1 | 1.9% (inactive)
COc1nc(Oc2ccc(C(=O)OCC(N)=O)cc2)nc(N(C)C)n1 | 3.8% (inactive)
Cc1ccc(Nc2nc(CSc3nnnn3-c3ccccc3)cc(=O)[nH]2)cc1 | 12% (inactive)
Cc1cc(-c2ccccc2C(=O)O)on1 | -13.2% (inactive)
COc1ccc(C(=O)OCn2nnc3ccccc3c2=O)cc1OC | 6.3% (inactive)
Cc1ccc(SC(C)C(=O)N2CCCC2)cc1 (stereo not given) | 5.9% (inactive)
Oc1c(/C=N/c2ncn[nH]2)ccc2ccccc12 | 54.2% (active)
O=C(NCc1ccc2c(c1)OCO2)c1cc2n(n1)C(C(F)(F)F)CC(c1ccc3c(c1)OCO3)N2 (stereo not given) | 13.5% (inactive)
N=c1c2c(n(Cc3ccc(F)cc3)c3c1CCC3)CCC2 | 29.3% (inactive)
CCCC(=O)Nc1nc2ccc3nc(C)sc3c2s1 | 9.8% (inactive)
Cc1nnc(NC(=O)c2ccc(S(=O)(=O)N3CCCCCC3)cc2)o1 | 7.5% (inactive)
COc1ccc(C(O)CNc2ccc(C)cc2)cc1 (stereo not given) | -2.1% (inactive)
CC1CCCCC1NC(=O)CSc1nnc(COc2ccccc2Cl)o1 (stereo not given) | -6.2% (inactive)
COC(=O)C1=C(C)OC(N)=C(C#N)C1c1ccc(OC)c(OC)c1OC (stereo not given) | -14.9% (inactive)
O=S(=O)(Nc1cccc2ncccc12)c1cccs1 | 45.6% (inactive)
COc1ccc(Nc2cc(C)nc(-n3nc(C)cc3C)n2)cc1 | 66.9% (active)
CCOC(=O)c1cnc2c(C(=O)OC)cccc2c1NCCN1CCOCC1 | -10.4% (inactive)
CCOC(=O)c1cc(NC(=O)Nc2ccc(OC)c(OC)c2)c(C)nc1C | 5.7% (inactive)
